Test results taken from article PMC4336329 (PLoS ONE, 2015).
Among all 310,000 compounds or so, about 14,000 (4.5%) showed an effect of 50% or more. Effects have a minus sign here. This is one part of a sample in which strong results are shown more often than they occur.

target: human ether-à-go-go-related gene (hERG) potassium channel (human, UniProt Q12809); experiment: primary screen, population patch clamp on CHO cells stably expressing hERG; higher = less effect of the substance
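Note: peak tail current of the secondary pulse compared with the same well before compound.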

human ether-à-go-go-related gene (hERG) potassium channel, sequence (Q12809 whole entry, looked up): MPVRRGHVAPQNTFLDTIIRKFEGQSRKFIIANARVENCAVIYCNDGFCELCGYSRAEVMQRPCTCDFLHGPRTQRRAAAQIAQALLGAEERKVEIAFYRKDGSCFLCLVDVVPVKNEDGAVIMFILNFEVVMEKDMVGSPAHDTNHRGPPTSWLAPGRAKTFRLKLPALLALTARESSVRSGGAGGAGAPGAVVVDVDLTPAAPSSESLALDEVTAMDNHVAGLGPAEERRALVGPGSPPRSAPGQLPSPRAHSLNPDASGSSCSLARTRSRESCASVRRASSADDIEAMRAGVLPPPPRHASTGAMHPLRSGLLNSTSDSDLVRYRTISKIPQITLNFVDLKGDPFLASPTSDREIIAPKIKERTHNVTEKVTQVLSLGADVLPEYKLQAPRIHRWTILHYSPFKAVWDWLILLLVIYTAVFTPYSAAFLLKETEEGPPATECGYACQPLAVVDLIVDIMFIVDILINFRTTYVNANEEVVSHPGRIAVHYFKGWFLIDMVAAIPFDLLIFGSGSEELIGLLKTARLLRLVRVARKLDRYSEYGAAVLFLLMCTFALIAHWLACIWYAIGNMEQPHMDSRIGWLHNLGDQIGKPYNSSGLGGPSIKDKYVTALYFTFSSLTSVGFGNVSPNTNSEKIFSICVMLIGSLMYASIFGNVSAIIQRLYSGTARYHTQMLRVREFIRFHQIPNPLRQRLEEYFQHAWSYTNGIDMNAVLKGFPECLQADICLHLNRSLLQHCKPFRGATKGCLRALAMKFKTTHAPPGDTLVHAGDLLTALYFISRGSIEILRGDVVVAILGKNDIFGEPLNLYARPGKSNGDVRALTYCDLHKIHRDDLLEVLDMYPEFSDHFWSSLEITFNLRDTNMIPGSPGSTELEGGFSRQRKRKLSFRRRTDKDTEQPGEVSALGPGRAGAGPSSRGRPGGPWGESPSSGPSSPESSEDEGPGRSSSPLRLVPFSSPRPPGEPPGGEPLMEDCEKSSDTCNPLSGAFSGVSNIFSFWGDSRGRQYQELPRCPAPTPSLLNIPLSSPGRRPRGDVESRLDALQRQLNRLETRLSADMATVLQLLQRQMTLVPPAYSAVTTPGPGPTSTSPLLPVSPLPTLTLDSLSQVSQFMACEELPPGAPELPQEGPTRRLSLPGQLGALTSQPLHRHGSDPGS

Structure (SMILES) | hERG current change (%, negative = inhibition) at 10uM [%]
CC1CN(C(=O)CSc2nc(N)cc(N)n2)CC(C)O1 (stereo not shown) | -10.3
C=C(C)[C@@H]1CC=C(CN2CCC(N3CCC(C(=O)N4CCCC4)CC3)CC2)CC1 | -82.2
COc1ccccc1OCC(=O)Nc1ccccc1C(=O)NC1CC1 | -8.86
CC(=O)NS(=O)(=O)c1ccc(NC(=O)c2ccc(S(=O)(=O)N3CCCC3)cc2)cc1 | -0.257
CC1(C)CC(NNCCC#N)=CC(=[N+]2CCCC2)C1.[I-] | 5.87
NC(=O)c1cc(S(=O)(=O)Nc2cccc(Cl)c2)cs1 | -61.2
O=C(CN1C(=O)CSc2ccc(S(=O)(=O)N3CCOCC3)cc21)NCCCN1CCc2ccccc2C1 | -66.3
O=C(COc1ccccc1[N+](=O)[O-])N(Cc1cccc(Br)c1)C1CCS(=O)(=O)C1 (stereo not shown) | -57.8
Cc1ccc(NC(=S)N(CCN(C)C)C(C)c2ccco2)cc1C (stereo not shown) | -44.3
CCn1c(SCC(=O)N/N=C/C=C\c2ccco2)nc2ccccc21 | -9.42
CCN(CC)C1=CC(=[N+]2CCCC2)CC(C)(C)C1.[I-] | -4.08
Cc1ccc(CSc2sc(C(=O)c3ccccc3)c(N)c2C#N)cc1 | 6.41
OCC[C@H]1C[C@H](O)[C@@H](O)[C@@]2(CCCO2)O1 | 20.1
COc1ccc(NC(=O)C2CCC(CNS(=O)(=O)c3csc(C(N)=O)c3)CC2)cc1OC (stereo not shown) | 15.3
CC1(C)C[C@H](O)[C@]2(CO)CC[C@]3(C)C(=CCC4[C@@]5(C)CC[C@H](O)C(C)(C)C5CC[C@]43C)[C@@H]2C1 (stereo partly shown) | -13.9
CC1(C)CC(N2CCCC2)=CC(=[N+]2CCCCC2)C1.[I-] | 3.58
N#Cc1c(N(CCO)CCO)nc(N)c2c(N)nc3c(c12)CC(=O)N3CC1CCCO1 (stereo not shown) | 10
NS(=O)(=O)c1cccc(NC(=O)COC(=O)C2(c3cccc(F)c3)CCCC2)c1 | -6.66
CCOC(=O)c1nnn(-c2nonc2N)c1CN(CC)CC | -7.44
Cc1ccc2[nH]c(=O)c(NC(N)=S)nc2c1 | 14
CC(=O)N1CCc2cc(Br)cc(S(=O)(=O)NCCCN(C)Cc3ccccc3)c21 | -38.3
O=c1[nH]c([N+](=O)[O-])nn1C(c1ccccc1)c1ccccc1 | -13.7
CN1CCN(C(=O)/C(=C/c2cccc([N+](=O)[O-])c2)NC(=O)c2ccccc2)CC1 | -72.6
CS(=O)(=O)N(C(=O)NC(=O)NC1CCS(=O)(=O)C1)C1CCCCC1 (stereo not shown) | 4.13
O=[N+]([O-])c1cccc(-c2ccc(C(=S)N3CCN(c4ccc(F)cc4)CC3)o2)c1 | 2.61
